Records with an inconclusive call do not appear. Active and inactive are the calls of the source. Calls come from the whole dose curve; as a rule, active = well fitted cell-killing curve with a large enough effect; inconclusive = small, poorly fitted or top-dose-only effect, or effect the other way; inactive = flat fitted curve, though single readings scatter.
Assays:
Assay in all cases: Primary qHTS to identify gynecologic anti-cancer compounds using libraries of approved drugs and bioactive compounds (AID 1345084); note: nearly all actives have a fitted effect of over 55% in size
C33A = conditions: Gynecologic cancer cell panel viability, ATPlite luminescence, 48 h; series mostly up to 57.5 µM
Outline: (§1)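 Cell viability after 48 h drug treatment, ATPlite luminescence readout; five doses.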

CAOV3 = conditions: Gynecologic cancer cell panel viability, ATPlite luminescence, 48 h; series mostly up to 57.5 µM
Outline: as §1

CASKI = conditions: Gynecologic cancer cell panel viability, ATPlite luminescence, 48 h; series mostly up to 57.5 µM
Outline: as §1

Es-2 = conditions: Gynecologic cancer cell panel viability, ATPlite luminescence, 48 h; series mostly up to 57.5 µM
Outline: as §1

HeLa = conditions: Gynecologic cancer cell panel viability, ATPlite luminescence, 48 h; series mostly up to 57.5 µM
Outline: as §1

Hek293T = conditions: Gynecologic cancer cell panel viability, ATPlite luminescence, 48 h, control line for the selectivity index; series mostly up to 57.5 µM
Outline: as §1

JEG-3 = conditions: Gynecologic cancer cell panel viability, ATPlite luminescence, 48 h; series mostly up to 57.5 µM
Outline: as §1

OV90 = conditions: Gynecologic cancer cell panel viability, ATPlite luminescence, 48 h; series mostly up to 57.5 µM
Outline: as §1

PA-1 = conditions: Gynecologic cancer cell panel viability, ATPlite luminescence, 48 h; series mostly up to 57.5 µM
Outline: as §1

Tov-21-G = conditions: Gynecologic cancer cell panel viability, ATPlite luminescence, 48 h; series mostly up to 57.5 µM
Outline: as §1

Tov112D = conditions: Gynecologic cancer cell panel viability, ATPlite luminescence, 48 h; series mostly up to 57.5 µM
Outline: as §1

SKOV3 = conditions: Gynecologic cancer cell panel viability, ATPlite luminescence, 48 h; series mostly up to 57.5 µM
Outline: as §1

Measured: Potency

C=CC(C)(O)C1CC2C3(C)CCCC(C)(C)C3C(O)C(O)C2(C)O1 (centres undefined)
not listed: SKOV3
inactive: all other assays above

OCC1OC(Oc2cc(O)cc(/C=C/c3ccc(OC4OC(CO)C(O)C(O)C4O)cc3O)c2)C(O)C(O)C1O (centres undefined)
not listed: SKOV3
inactive: all other assays above

C=C1[C@@H]2CC[C@@]3(C)[C@H](c4ccoc4)OC(=O)C[C@]13O[C@H]1CC(=O)C(C)(C)[C@H](C(O)C(=O)OC)[C@]12C (some centres undefined)
not listed: PA-1
inactive: all other assays above

CCc1nn(CCO)c(CC)c1Oc1cc(C#N)cc(C#N)c1
not listed: SKOV3
inactive: all other assays above

O=C(O[C@@H]1O[C@H](CO)[C@@H](O)[C@H](O)[C@H]1O)c1ccccc1
not listed: PA-1
inactive: all other assays above

CC(CCc1ccc(O)cc1)O[C@@H]1O[C@H](CO[C@@H]2OC(CO)[C@H](O)[C@H]2O)[C@@H](O)[C@H](O)[C@H]1O (some centres undefined)
not listed: SKOV3
inactive: all other assays above

COCC1OC(n2cnc3c(=O)[nH]cnc32)C(O)C1O (centres undefined)
not listed: SKOV3
inactive: all other assays above

CC1(C)CC[C@]2(C(=O)O)CC[C@]3(C)C(=CCC4[C@@]5(C)CC[C@H](O)C(C)(C)C5CC[C@]43C)C2C1 (some centres undefined)
not listed: PA-1
inactive: all other assays above

O=C1C[C@@]2(C(=O)N1)C(=O)N(Cc1ccc(Br)cc1F)C(=O)c1cccn12
not listed: SKOV3
inactive: all other assays above

C=C1Cc2c(Cl)cc3[nH]c4c5c3c2[C@@]2(O)[C@@H]1C[C@@H]2C(C)(C)O[C@H]5C1CC[C@@]2(O)[C@@]35O[C@@H]3[C@H]3OC(C)(C)[C@H]3O[C@H]5CC[C@]2(C)[C@@]41C (some centres undefined)
not listed: SKOV3
inactive: all other assays above

CC(NC(=O)[C@H](Cc1ccccc1)NC(=O)OCc1ccccc1)C(=O)CF (some centres undefined)
not listed: SKOV3
inactive: all other assays above

CNc1nc(C)nc(N[C@H]2CCC[C@@H](C(=O)NCc3ccc(C#N)cc3C(F)(F)F)C2)n1
not listed: PA-1
inactive: all other assays above

COc1cc(/C=C/C(=O)O[C@@H]2O[C@H](CO)[C@@H](O)[C@H](O)[C@H]2O)ccc1O
not listed: SKOV3
inactive: all other assays above

COC(=O)C1=COC(OC2OC(CO)C(O)C(O)C2O)C2C(C)CC(=O)C12O (centres undefined)
not listed: PA-1
inactive: all other assays above
